# “And” between values parts separate entries of the source, which are not always exact repeats. Equal entries are not always repeated. Results filed as inconclusive are left out. A call without a number means that no potency is given here. Some structures have more than one record in an assay (separate samples or runs), and their calls can disagree. The source made the active and inactive calls. The call rests on the fitted dose curve; in most records, active means well fitted activation curve with a large enough effect in the repeat runs; inconclusive means weak or mixed curves; inactive means flat fitted curve, though single readings scatter.
# Assay: A CellTox Green Cytotoxicity Assay to monitor cytotoxicity in HepG2 cells - 32 hour (AID 1224883); further: nearly all actives have a fitted effect of over 50% in size
# Settings: CellTox Green fluorescence; series mostly up to 76.8 µM
# Outline: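 Continuous culture of HepG2 cells with a membrane-impermeant DNA dye; rising fluorescence marks dead cells. Compound exposure lasted up to 40 h at 37 C, with reads every 8 h from 0 h.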
# Potency means the concentration at half of the fitted maximal effect.
row,Structure (SMILES),Potency
1,Nn1cnnc1,inactive
2,CCCCC(CC)COC(=O)Cl (stereo unspecified),inactive
3,CCCCCCCCOC(=O)c1ccccc1C(=O)OCCCCCCCC,inactive
4,COC(=O)c1sccc1S(=O)(=O)NC(=O)Nc1nc(C)nc(OC)n1,inactive
5,COP(=S)(OC)Oc1cc(Cl)c(Cl)cc1Cl,inactive
6,O=c1oc2ccccc2c(O)c1C(CC(O)c1ccc(-c2ccc(Br)cc2)cc1)c1ccccc1 (stereo unspecified),inactive
7,CCC(C)c1cc([N+](=O)[O-])cc([N+](=O)[O-])c1O (stereo unspecified),inactive
8,CC(C)=CC1C(C(=O)OCc2coc(Cc3ccccc3)c2)C1(C)C (stereo unspecified),inactive
9,N#CC(Br)Br,inactive
10,CCN(CC)C(=O)/C(Cl)=C(\C)OP(=O)(OC)OC,inactive
11,CC(C)(c1cc(Cl)c(O)c(Cl)c1)c1cc(Cl)c(O)c(Cl)c1,inactive
12,CCCCCCOC(=O)c1ccccc1C(=O)OCCCCCC,inactive
13,Oc1cc(Cl)ccc1Oc1ccc(Cl)cc1Cl,43 µM (active) and 23.9 µM (active)
14,O=P(Oc1ccccc1)(Oc1ccccc1)Oc1ccccc1,inactive
15,Oc1ccc(-c2ccccc2)cc1,inactive and 49 µM (active)
16,CC(C)(C)c1ccccc1O,49.5 µM (active)
17,CCCCCCCCCCCOC(=O)c1ccccc1C(=O)OCCCCCCCCCCC,inactive
18,C[C@]12CCC(=O)C(O)=C1CC[C@@H]1[C@@H]2CC[C@]2(C)C(=O)CC[C@@H]12,inactive
19,CCCCN(CC)c1c([N+](=O)[O-])cc(C(F)(F)F)cc1[N+](=O)[O-],inactive

row,Structure (SMILES),Potency
1,Cc1ccc(OP(=O)(Oc2ccc(C)cc2)Oc2ccc(C)cc2)cc1,4.89 µM (active) and inactive
2,CC(C)Oc1cc(-n2nc(C(C)(C)C)oc2=O)c(Cl)cc1Cl,inactive
3,CC(C)NC(C)C,inactive
4,CCOP(=S)(OCC)O/N=C(\C#N)c1ccccc1,inactive
5,Cc1ccc2c(c1N)C(=O)c1ccccc1C2=O,inactive
6,O=S(=O)(Oc1ccc(Cl)cc1)c1ccc(Cl)cc1,inactive
7,COP(=S)(OC)Oc1ccc([N+](=O)[O-])cc1,inactive
8,OCC(O)CO,inactive
9,CCOCN(C(=O)CCl)c1c(C)cccc1CC,inactive
10,C=CC(=O)OCCO,inactive
11,Nc1ccc(-c2ccc(N)c(N)c2)cc1N,inactive
12,c1ccc(-c2cccc(-c3ccccc3)c2)cc1,inactive
13,Brc1ccc(Oc2cc(Br)c(Br)cc2Br)c(Br)c1,inactive
14,O=Cc1ccco1,inactive
15,NNC(=S)NN,inactive
16,CCCCCCCCC(=O)NCc1ccc(O)c(OC)c1,inactive
17,CCOc1cc(C=O)ccc1O,inactive
18,CCCCNC(=O)n1c(NC(=O)OC)nc2ccccc21,12.2 µM (active) and inactive
19,Cc1cc(C)cc(C)c1,inactive

# Assay: A CellTox Green Cytotoxicity Assay to monitor cytotoxicity in HEK293 cells - 8 hour (AID 1224884); further: nearly all actives have a fitted effect of over 35% in size
# Settings: CellTox Green fluorescence; series mostly up to 76.8 µM
# Outline: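 Each value comes from one timepoint of a single continuous run in which HEK293 cells with CellTox Green were exposed to compound for up to 40 h at 37 C, dye fluorescence rising with cell death.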
row,Structure (SMILES),Potency
1,Nn1cnnc1,inactive
2,CCCCC(CC)COC(=O)Cl (stereo unspecified),inactive
3,CCCCCCCCOC(=O)c1ccccc1C(=O)OCCCCCCCC,inactive
4,COC(=O)c1sccc1S(=O)(=O)NC(=O)Nc1nc(C)nc(OC)n1,inactive
5,COP(=S)(OC)Oc1cc(Cl)c(Cl)cc1Cl,inactive
6,O=c1oc2ccccc2c(O)c1C(CC(O)c1ccc(-c2ccc(Br)cc2)cc1)c1ccccc1 (stereo unspecified),inactive
7,CCC(C)c1cc([N+](=O)[O-])cc([N+](=O)[O-])c1O (stereo unspecified),inactive
8,CC(C)=CC1C(C(=O)OCc2coc(Cc3ccccc3)c2)C1(C)C (stereo unspecified),inactive
9,N#CC(Br)Br,inactive
10,CCN(CC)C(=O)/C(Cl)=C(\C)OP(=O)(OC)OC,inactive
11,CC(C)(c1cc(Cl)c(O)c(Cl)c1)c1cc(Cl)c(O)c(Cl)c1,inactive
12,CCCCCCOC(=O)c1ccccc1C(=O)OCCCCCC,inactive
13,Oc1cc(Cl)ccc1Oc1ccc(Cl)cc1Cl,50.1 µM (active) and inactive
14,O=P(Oc1ccccc1)(Oc1ccccc1)Oc1ccccc1,inactive
15,Oc1ccc(-c2ccccc2)cc1,inactive
16,CC(C)(C)c1ccccc1O,inactive
17,CCCCCCCCCCCOC(=O)c1ccccc1C(=O)OCCCCCCCCCCC,inactive
18,C[C@]12CCC(=O)C(O)=C1CC[C@@H]1[C@@H]2CC[C@]2(C)C(=O)CC[C@@H]12,inactive
19,CCCCN(CC)c1c([N+](=O)[O-])cc(C(F)(F)F)cc1[N+](=O)[O-],inactive

row,Structure (SMILES),Potency
1,Cc1ccc(OP(=O)(Oc2ccc(C)cc2)Oc2ccc(C)cc2)cc1,inactive
2,CC(C)Oc1cc(-n2nc(C(C)(C)C)oc2=O)c(Cl)cc1Cl,inactive
3,CC(C)NC(C)C,inactive
4,CCOP(=S)(OCC)O/N=C(\C#N)c1ccccc1,inactive
5,Cc1ccc2c(c1N)C(=O)c1ccccc1C2=O,inactive
6,O=S(=O)(Oc1ccc(Cl)cc1)c1ccc(Cl)cc1,inactive
7,COP(=S)(OC)Oc1ccc([N+](=O)[O-])cc1,inactive
8,OCC(O)CO,inactive
9,CCOCN(C(=O)CCl)c1c(C)cccc1CC,inactive
10,C=CC(=O)OCCO,inactive
11,Nc1ccc(-c2ccc(N)c(N)c2)cc1N,inactive
12,c1ccc(-c2cccc(-c3ccccc3)c2)cc1,inactive
13,Brc1ccc(Oc2cc(Br)c(Br)cc2Br)c(Br)c1,inactive
14,O=Cc1ccco1,42.2 µM (active) and inactive
15,NNC(=S)NN,inactive
16,CCCCCCCCC(=O)NCc1ccc(O)c(OC)c1,inactive
17,CCOc1cc(C=O)ccc1O,inactive
18,CCCCNC(=O)n1c(NC(=O)OC)nc2ccccc21,inactive
19,Cc1cc(C)cc(C)c1,inactive

# — PubChem BioAssay (Tox21)
